Compound activity from PubChem.
Compounds with a hit are over-represented: about 6.6% of the library has one in this group of screens.
HepG2 tox – counter-screen for TGF-b inhibitors: cytotoxicity in HepG2 cells; HepG2 CAGA-GFP viability, ATP luminescence, 18 h; Potency, µM (titrated, usually from 46.1 µM), actives largely listed as cytotoxic; actives 0.76% (n = 410,000); AID 588856
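HepG2 CAGA-GFP cells (1000/well, DMEM with 1% FBS) received compound, then TGF-beta at 500 pg/mL final, and were incubated 18 hours at 37 degrees C. Viability was read by CellTiter-Glo luminescence. Media-only wells were set as complete cell-killing and DMSO as no toxicity.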
KB-V1 MDR tox – kills drug-selected multidrug resistant KB-V1 cells; actives 3.4% (n = 400,000); AID 1347076; KB-V1 MDR cells viability, CellTiter-Glo, 72 h; Potency, µM (doses to about 46.1 µM), actives largely listed as cytotoxic; note: nearly all actives have a fitted effect of over 60% in size
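Cytotoxicity toward P-gp-expressing KB-V1 cells was determined as loss of CellTiter-Glo luminescence after 72 h at 37 degrees C. Compounds were tested in quantitative HTS format across a concentration range, with curves fitted to normalized data.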
HT1080NT lethal – kills 2HG-producing HT-1080-NT fibrosarcoma cells. Potency, µM (titrated, usually from 46.1 µM), actives largely listed as cytotoxic. HT-1080-NT fibrosarcoma viability, CellTiter-Glo ATP luminescence, 48 h. actives 1.6% (n = 360,000);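 note: NT is the 2HG producing partner of a matched IDH1 knockdown line; nearly all actives have a fitted effect of over 55% in size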
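Viability of the 2HG-overproducing fibrosarcoma line after 48 hours of compound exposure at 37 degrees C was determined by luminescence with CellTiter-Glo, and concentration-effect curves were then fitted and categorized.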
HT1080 IDH1KD tx – kills HT-1080 cells with IDH1 knockdown; HT-1080 IDH1 knockdown viability, ATP luminescence, 48 h; Potency, µM (titrated, usually from 46.1 µM), hits mostly cytotoxic; actives 2% (n = 360,000); AID 686971
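Using the IDH1-knockdown HT-1080 line run in the same batch and compound series as the NT line, viability after 48 h at 37 °C was determined by CellTiter-Glo luminescence and expressed as % activity.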
KB-3-1 tox – kills parental KB-3-1 adenocarcinoma cells. KB-3-1 viability, CellTiter-Glo ATP luminescence, 72 h. AID 1347075. Potency, µM (doses to about 46.1 µM), most hits filed as cytotoxic. actives 1.4% (n = 400,000); note: nearly all actives have a fitted effect of over 60% in size
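72 h, 37 °C compound treatment of KB-3-1 parental cells; CellTiter-Glo added, 10 min, luminescence read. Data corrected against DMSO-only plates and normalized before curve fitting.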
TGFb inhibitor – blocks TGF-b signaling; HepG2 CAGA-GFP TGF-b/SMAD3 reporter, GFP fluorescence, 18 h; TGF-beta stimulated, 500 pg/mL final; Potency, µM (titrated, usually from 46.1 µM), most hits filed as inhibitors; actives 1.2% (n = 410,000); AID 588855; note: nearly all actives have a fitted effect of over 65% in size
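GFP signal (ex488/em500-530) from TGF-beta-stimulated HEPG2 CAGA-GFP cells, 500 pg/mL final, 18 h at 37 degrees C in DMEM plus 1% FBS, normalized to unstimulated and DMSO-stimulated controls.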
Hits are given with their value; n = inactive; u = inconclusive; x = no result given; [ ] = another dose, or the depositor's remark. Calls come from the whole dose curve; as a rule, active = well fitted curve in the direction sought with a large enough effect; inconclusive = small, poorly fitted or top-dose-only effect, or another doubt; inactive = no such curve, though single readings can be large; an effect the other way counts as inactive or inconclusive.

SMILES	HepG2 tox	KB-V1 MDR tox	HT1080NT lethal	HT1080 IDH1KD tx	KB-3-1 tox	TGFb inhibitor
Cc1ccc(-c2ccc(/C=C3\SC(N4CCOCC4)=NC3=O)o2)cc1	n	n	9.2µM	8.2µM	n	n
O=C(Nc1ccc(F)c(F)c1)c1cc(S(=O)(=O)NCc2ccc3c(c2)OCO3)ccc1F	n	x	x	x	x	n
CSc1oc(-c2ccc(F)cc2)nc1S(=O)(=O)c1ccccc1	n	n	n	n	n	n
CCOC(=O)c1c[nH]n(-c2ccc(C)cc2)c1=O	n	u	n	n	n	n
Cc1cc(C)nc(Nc2nc(C(N)Cc3ccccc3)cs2)n1 (stereo not given)	n	n	5.8µM	7.31µM	u	u
O=C1Cc2cc(S(=O)(=O)N3CCN(c4cccc(C(F)(F)F)c4)CC3)ccc2N1	x	n	x	x	n	x
Cc1ccc2c(=O)cc(C(=O)Nc3nc4ccc(Cl)cc4s3)oc2c1	n	u	x	x	n	n
CCOC(=O)CC(=O)CSc1ccc2nnc(-c3cccc(F)c3)n2n1	n	n	n[9.24 µM]	u	n	n
O=C(NCCN1CCN(c2cccc(Cl)c2)CC1)C1COc2ccccc2C1 (stereo not given)	n	x	x	x	x	x
CCC1(C)Cc2c(sc3[nH]c(=O)[nH]c(=O)c23)CS1 (stereo not given)	n	12µM	n	n[9.24 µM]	n	n
O=C(c1ccc(N2CCN(C(=O)c3cccc(F)c3)CC2)cc1)c1cccc(F)c1	n	4.1µM	n	n	n	u
COCc1c(C(=O)N2CCN(Cc3nc4ccccc4s3)CC2)oc2ccccc12	n	23.1µM	n	n	n	n
Cc1ccc(C)c(N2CCN(C(=O)CCNC(=O)Cn3ccc4ccccc4c3=O)CC2)c1	n	6.51µM	n	n	n	n
O=C(/C=C/c1ccco1)OCC(=O)N1CCCCC1	n	u	n	n	n	n
COc1cccc(-c2cn3c(n2)sc2cc(C(=O)NCCc4ccc(OC)c(OC)c4)ccc23)c1	n	x	x	x	x	n
COc1ccc(NC(=O)CN2CCN(S(=O)(=O)c3ccc(Cl)cc3)CC2)cc1	n	16µM	n	n	n	n
CCCCOC(=O)c1c(C)oc2ccc(NS(=O)(=O)c3ccc(F)cc3C)cc12	n	n	x	x	n	14.1µM
COc1ccccc1COC(=O)Nc1c(C)nn(C)c1Cl	n	23µM	n	n	n	n
Cc1ccc(C)c(Cn2c(=O)n(CCc3ccccc3)c(=O)c3c(C)c(C)sc32)c1	n	n	x	x	n	n
COc1ccc(Cl)cc1NC(=O)CN(C)CC(=O)Nc1ccccc1-c1ccccc1	n	9.2µM	n	u	n	n
COc1ccc(-c2noc(-c3ccc(N4CCN(c5ccccc5OC)CC4)c([N+](=O)[O-])c3)n2)cc1	n	u	x	x	n	u
CCOCC(=O)Nc1nc2ccc(OC)cc2s1	n	n	n	n	n	n
CC(C)Cn1c(N)c(C(=O)COC(=O)c2ccc(Br)cc2)c(=O)n(C)c1=O	n	n	n	n	15µM	n
COc1ccc(-n2cnc3cc(NCc4ccccn4)ccc32)cc1	n	u	n	n	n	n
COc1cccc(C(=O)c2ccncc2C(=O)O)c1OC	n	n	n	n	n	n
SMILES	HepG2 tox	KB-V1 MDR tox	HT1080NT lethal	HT1080 IDH1KD tx	KB-3-1 tox	TGFb inhibitor
Cc1ncc(CO)c2c1Oc1nc(-c3ccc(F)cc3)nc(SCC(=O)N3CCCCC3)c1C2	n	n	x	x	n	n
CCCOc1ccc(NC(=O)CC2C(=O)N(CC)C(=S)N2Cc2cccs2)cc1 (stereo not given)	n	15µM	u	20µM	u	u
CC(C)CC(=O)Nc1c(C(=O)N2CCN(c3ccccc3F)CC2)oc2ccccc12	n	x	x	x	x	n
O=C(Nc1ccc(Cl)cn1)c1cccc2ccccc12	n	u	u	11.6µM	u	n
CCC(C(=O)Nc1cc(C(F)(F)F)ccc1Cl)n1nc(C)c2sc3ccccc3c2c1=O (stereo not given)	n	n	x	x	n	n
CCOC(=O)COc1ccc([N+](=O)[O-])cc1-c1ccnc2cc(-c3ccc(C)cc3)nn12	n	n	x	x	n	n
Cc1cccc(CNC(=O)c2sc3ncnc(N(C)C4CCCCC4)c3c2C)c1	n	n	x	x	n	u
COC(=O)c1ccccc1NC(=O)CSCC(=O)Nc1ccccc1OC	n	9.2µM	n	n	n	n
CCOc1ccc(CCNC(=O)c2cc3c(s2)-c2c(C)cccc2OC3)cc1	n	n	x	x	n	n
CCN(CC)S(=O)(=O)c1ccc(NC(=O)c2ccc(OCC3CCCO3)cc2)cc1 (stereo not given)	n	15µM	n	u	n	u
Cc1cc(C(C)(C)C)cc(C)c1Cn1c2[n+](c3ccc(C(F)(F)F)cc31)CCCCC2	n	n	15µM	u	u	u
Clc1ccc2c(c1)C(N1CCNCC1)Cc1ccccc1S2 (stereo not given)	14µM	21µM	u	18µM	u	u
O=C(Nc1cc(S(=O)(=O)N2CCOCC2)ccc1N1CCCCC1)c1ccc(Cl)cc1	n	n	n	n	n	n
CCCCc1c(C)[nH]c2c(OC)cccc2c1=S	n	n	x	x	n	n
CC1=C(C(=O)OCc2ccc3c(c2)OCO3)C(c2ccc(F)cc2)NC(=O)N1 (stereo not given)	n	8.2µM	4.5µM	5µM	15µM	n
CCOC(=O)c1c(NC(=O)CSc2nnc(Cc3ccccc3)o2)sc(C(C)=O)c1C	n	18µM	n	n	n	n
CSc1ccc(/C=C/C(=O)c2ccc(NC(=O)C(C)C)cc2)cc1	14.1µM	u	u	u	u	n
CNc1ccccc1C(C)(C)c1cc(-c2cccc(Br)c2)no1	n	n	n	u	23.1µM	n
COc1cc(C2=NOC(C(=O)N3CCCc4ccccc43)C2)cc(OC)c1OC (stereo not given)	n	n	n[9.24 µM]	n	n	n
COc1ccc2c(c1)C(=O)CC2	n	n	x	x	n	n
Cn1cc([N+](=O)[O-])c(C(=O)Nc2ccn(C34CC5CC(CC(C5)C3)C4)n2)n1	n	15µM	u	u	4.6µM	n
CNC(=S)NN=C(C)CCCC(C)=NNC(=S)NC	n	n	n	n	u	4.5µM
